# TGFb inhibitor: blocks TGF-b signaling. HepG2 CAGA-GFP TGF-b/SMAD3 reporter, GFP fluorescence, 18 h; TGF-beta stimulated, 500 pg/mL final. Potency, µM (doses to about 46.1 µM), inactives show top-dose activity, negative = inhibition, most hits filed as inhibitors. 410,000 compounds, 1.2% hits. AID 588855; note: potency is the fitted concentration of half-maximal effect; % is set by controls: 0 for no effect and ±100 for the full control effect; nearly all actives have a fitted effect of over 65% in size
#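 Inhibition was scored as loss of TGF-beta-induced (500 pg/mL final, 18 hours, 37 degrees C) GFP in HEPG2 cells carrying a CAGA-GFP reporter, in DMEM with 1% FBS. Well GFP was summed per cell; Activity was normalised to unstimulated and stimulated DMSO wells, then concentration-response fitting.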
# TDP1 cell noCPT: qHTS for Inhibitors of human tyrosyl-DNA phosphodiesterase 1 (TDP1): qHTS in cells in absence of CPT; DT40 Tdp1-/- hTDP1 cells, no CPT, ATP luminescence, 48 h; Potency, µM (top dose mostly 46.2 µM), without a hit: at the highest dose activity change, negative = growth inhibition, actives largely listed as inhibitors; 420,000 compounds, 15% hits; AID 686978, 2013; note: potency is the fitted concentration of half-maximal effect; % is set by controls: 0 for no effect and ±100 for the full control effect; nearly all actives have a fitted effect of over 55% in size
#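 Readout: luminescence from CellTiter-Glo after 30 min in the dark at RT. Cells: DT40 Tdp1-/- with stable hTDP1, 400/well. Exposure: compounds alone, ≥48 hr, 37 °C.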
# HepG2 tox: kills HepG2 cells in TGF-b inhibitor counter-screen; Potency, µM (top dose mostly 46.1 µM), for inactives: top-dose activity change, negative = cytotoxicity, hits mostly cytotoxic; 410,000 compounds, 0.76% hits; HepG2 CAGA-GFP viability, ATP luminescence, 18 h; AID 588856; note: potency is the fitted concentration of half-maximal effect
#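 CellTiter-Glo luminescence gave cytotoxicity after 18 hours at 37 degrees C. The cells were HepG2 CAGA-GFP in 1% FBS DMEM, stimulated with 500 pg/mL TGF-beta after compound addition. %Activity was normalised to no-cell wells (complete cell-killing) and DMSO (no toxicity), and curves were fitted and classified.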
# TDP1 cell CPT: growth inhibition of DT40 Tdp1-/-;hTDP1 cells with camptothecin (screen for TDP1 inhibitors). chicken DT40 Tdp1-/-;hTDP1 cells + 20 nM CPT, ATP luminescence, 48 h. 420,000 compounds, 12% hits. Potency, µM (doses to about 46.2 µM), without a hit: at the highest dose activity change, negative = growth inhibition, hits mostly inhibitors; note: potency is the fitted concentration of half-maximal effect; % is set by controls: 0 for no effect and ±100 for the full control effect; nearly all actives have a fitted effect of over 55% in size
#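 Chicken DT40 Tdp1-/- cells stably complemented with human TDP1 were seeded at 400 cells/well in medium containing 20 nM camptothecin, exposed to pin-transferred compounds, and grown at 37 °C for at least 48 hr. Viability was read as ATP luminescence.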
# TDP1 inh: blocks human tyrosyl-DNA phosphodiesterase 1; 350,000 compounds, 0.28% hits; AID 485290; Potency, µM (titrated, usually from 130 µM), for the others: top-dose activity change, negative = inhibition, hits mostly inhibitors; recombinant TDP1, AlphaScreen DNA substrate cleavage; note: potency is the fitted concentration of half-maximal effect; % is set by controls: 0 for no effect and ±100 for the full control effect; nearly all actives have a fitted effect of over 40% in size
# Target sequence (Q9NUW8 whole entry, looked up): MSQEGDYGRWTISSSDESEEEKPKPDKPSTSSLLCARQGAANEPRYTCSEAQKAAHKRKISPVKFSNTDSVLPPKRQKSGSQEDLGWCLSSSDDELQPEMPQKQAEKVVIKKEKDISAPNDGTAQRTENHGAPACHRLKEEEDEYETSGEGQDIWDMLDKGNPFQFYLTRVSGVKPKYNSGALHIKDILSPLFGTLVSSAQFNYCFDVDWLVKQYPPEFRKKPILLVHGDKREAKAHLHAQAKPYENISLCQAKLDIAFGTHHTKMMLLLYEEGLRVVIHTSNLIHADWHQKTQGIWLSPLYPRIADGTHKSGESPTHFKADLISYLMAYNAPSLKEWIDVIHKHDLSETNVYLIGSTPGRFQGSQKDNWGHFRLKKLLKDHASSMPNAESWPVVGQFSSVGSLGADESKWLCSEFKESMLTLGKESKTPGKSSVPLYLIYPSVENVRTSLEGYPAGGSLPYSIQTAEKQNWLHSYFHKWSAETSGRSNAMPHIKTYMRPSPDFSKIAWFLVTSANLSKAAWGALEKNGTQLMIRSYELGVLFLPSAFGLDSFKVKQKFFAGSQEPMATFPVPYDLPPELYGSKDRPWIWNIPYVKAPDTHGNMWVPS
#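 Signal: AlphaScreen proximity between streptavidin donor and anti-FITC acceptor beads on intact substrate. Reaction: Tdp1 1 nM, substrate 15 nM final, 5 min RT after 15 min compound preincubation.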
# IL1B secr inh: blocks inflammasome-driven IL-1 beta release; activity change, % at 57.5 µM; AID 743279; THP-1 LPS/ATP IL-1B secretion, AlphaLISA, 16 h; stronger effect = lower value; 360,000 compounds, 4.7% hits; in the data active = activity change below about -50%; inconclusive = mostly about -30% to -49%; note: % is set by controls: 0 for no effect and ±100 for the full control effect
#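 Secreted IL-1B measured by AlphaLISA bead assay after 16 h compound exposure of THP-1 cells; compounds (final up to 57.5 uM) added 1 h before LPS (250 ng/mL) and ATP (1.25 mM) stimulation; lower signal means less secretion.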
# Numbers without * were called inactive; ? = inconclusive; nt = no result shown; ! = a repeat was not active. Only some compounds are listed: those with a hit (about 18% of all), similar ones and a draw of the others. Unless noted, calls come from the whole dose curve; as a rule, active = well fitted curve in the direction sought with a large enough effect; inconclusive = small, poorly fitted or top-dose-only effect, or another doubt; inactive = no such curve, though single readings can be large; an effect the other way counts as inactive or inconclusive.
SMILES,TGFb inhibitor,TDP1 cell noCPT,HepG2 tox,TDP1 cell CPT,TDP1 inh,IL1B secr inh
COc1ccc(-c2noc(-c3cc(-c4ccc(F)cc4)n[nH]3)n2)cc1,?,?,-36%,6.5µM*,0%,nt
CCc1ccc(CN(C(=O)c2cc(=O)c3ccc(C)cc3o2)C2CCS(=O)(=O)C2)cc1 (configuration not stated),0%,?,-8%,16µM*,-6%,nt
Cc1c2cnn(CC(=O)N3CCN(c4ccccc4)CC3)c(=O)c2c(C)n1Cc1ccc(F)cc1,-17%,13µM*,-12%,21µM*,3%,nt
COc1ccccc1CNC(=O)COCc1cc(-c2cccs2)on1,-36%,?,-48%,?,6%,nt
Cc1ccc(C)c(N2CCN(S(=O)(=O)c3csc(C(N)=O)c3)CC2)c1,?,?,-10%,16µM*!,2%,41
Cn1c(=O)c(=O)n(C)c2cc(N3CCOCC3)c(NS(=O)(=O)c3ccc(Cl)cc3)cc21,6%,?,1%,?,3%,nt
O=C1N=C(N2CCN(c3ccccc3)CC2)S/C1=C\c1ccco1,14%,-14%,-3%,-23%,-5%,-27
CCCN(CCC)c1nc2ccccc2nc1C(C#N)C(=O)OC(C)COC (configuration not stated),?,23µM*,8%,23µM*,10%,-51*
CCC(C)(C)C(=O)Nc1ncc(S(=O)(=O)c2ccc([N+](=O)[O-])cc2)s1,-12%,?,-24%,?,8%,58
COC(=O)C(Cc1ccc(OC(=O)c2ccccc2Cl)cc1)N1Cc2ccccc2C1=O (configuration not stated),-14%,?,-46%,?,5%,-13
c1ccc(CN2CCc3[nH]c4ccccc4c3C2)cc1,?,?,-3%,-21%,nt,-3
CC(=O)Nc1ccc(-c2nnc(SCc3ccccc3)n2C)cc1,7%,-10%,2%,-40%,nt,nt
O=C(COc1ccc(Cl)cc1Br)NC(=O)NC1CCCC1,-19%,-7%,1%,-5%,-16%,3
Cc1nn(S(=O)(=O)c2ccc(Br)cc2)c(C)c1S(=O)(=O)N1CCCCCC1,0%,-26%,-4%,-19%,-2%,nt
Cc1ccc(NC(=O)c2cccc(NC(=O)N3CCSc4ncccc43)c2)cc1F,-24%,-25%,-4%,-19%,6%,nt
O=C(NCCCN1CCCCC1)c1sc2ncccc2c1-n1cccc1,-12%,-13%,-15%,-19%,1%,nt
CC(C)=CC(=O)Nc1cccc(S(=O)(=O)NC2=NCCCCC2)c1,-2%,-11%,2%,-8%,0%,-3
CCCCN(CC)C(=O)Cc1ccccc1OC,-5%,?,2%,-26%,1%,?
CCNC(=S)/N=C(\N)Nc1nc(C)c2cc(C)ccc2n1,?,?,-40%,?,nt,-91*
CCn1c(C)c(C)c2cc(C(=O)NCCc3ccco3)ccc21,-8%,-2%,-13%,-13%,13%,?
O=C(CN1CCC(c2nc3ccccc3s2)CC1)NCc1cccs1,?,18µM*,-32%,?,9%,-22
CN(C)CCCN(C(=O)c1ccc(C(=O)c2ccccc2)cc1)c1nc2cc3c(cc2s1)OCO3,?,23µM*,11µM*,16µM*,11%,-68*
CCN(CC)c1ncn(Cc2c(Cl)cccc2Cl)c2ncnc1-2,2%,15µM*,-37%,?,-4%,-7
Nc1[nH]c(C(=O)c2ccccc2)c(-c2ccccc2C(F)(F)F)c1C(=O)c1cccs1,nt,23µM*,nt,23µM*,nt,5
Cc1ccc2cc3cc(C(=O)NC4CCCCC4)oc3nc2c1,23%,?,-1%,?,-3%,-6
CCOc1ccc(Nc2ncnc3ccc([N+](=O)[O-])cc23)cc1,-20%,6.5µM*,3%,?,9%,-6
CCS(=O)(=O)N1CC(=O)N(c2cccc(Cl)c2C)C(C)(C(=O)NC2CCCCC2)C1 (configuration not stated),?,-6%,-1%,-25%,1%,nt
Cc1cc(=O)oc2cc(OCC(=O)N/N=C/c3ccccc3[N+](=O)[O-])ccc12,3%,?,-51%,-2%,56µM*,42
Cc1ccc(C)c(OCC(=O)NC2CCCCCC2)c1,-14%,?,-19%,-28%,-6%,-66*

# Source: PubChem (National Center for Advancing Translational Sciences (NCATS))
